# Screening results as filed in PubChem.
# FEN1 inhibitor = inhibitors of human flap endonuclease 1. P39748. Recombinant FEN1 flap cleavage, fluorescence, 15 min. Potency, µM (top dose mostly 114 µM), inactives show at the top dose activity change, negative = inhibition, usual class: inhibitors. hit rate 0.35% among 390,000; also: potency is read from the fitted curve at half-maximal effect; % is scaled to controls: 0 for no effect and ±100 for the full control effect; nearly all actives have a fitted effect of over 65% in size
#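 Recombinant FEN1 (10 nM) was preincubated with pin-transferred compounds for 15 min at room temperature, then flap DNA substrate (50 nM final) was added. Plates were read at 0 and 15 min, and normalized concentration–response data were fitted to a four-parameter Hill equation.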
# PI5P4K alpha inh = inhibitors of human PI5P4K alpha; P48426; PI5P4Kalpha enzyme, ADP-Glo luminescence, 60 min; stronger effect = lower value; max response, %; hit rate 1.2% among 330,000; active = max response of -50% or lower; inconclusive = between -30% and -50%; inactive = -30% or higher; also: value at the top dose of about 77 µM; % is scaled to controls: 0 for no effect and ±100 for the full control effect
#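 Luminescence from ADP-Glo served as readout of PI5P4Kalpha activity in a qHTS format. Reaction: enzyme, substrate, compound, ATP at 5 microM final, 60 min at RT.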
# VDR inh = vitamin D3 receptor (human) inhibition. AID 504847. Potency, µM, without a hit: max response, negative = inhibition, usual class: inhibitors. hit rate 0.93% among 400,000. P11473. VDR-SRC2-3 peptide fluorescence polarization, 2 h; also: potency is read from the fitted curve at half-maximal effect; % is scaled to controls: 0 for no effect and ±100 for the full control effect
# Target sequence (P11473 whole entry, looked up): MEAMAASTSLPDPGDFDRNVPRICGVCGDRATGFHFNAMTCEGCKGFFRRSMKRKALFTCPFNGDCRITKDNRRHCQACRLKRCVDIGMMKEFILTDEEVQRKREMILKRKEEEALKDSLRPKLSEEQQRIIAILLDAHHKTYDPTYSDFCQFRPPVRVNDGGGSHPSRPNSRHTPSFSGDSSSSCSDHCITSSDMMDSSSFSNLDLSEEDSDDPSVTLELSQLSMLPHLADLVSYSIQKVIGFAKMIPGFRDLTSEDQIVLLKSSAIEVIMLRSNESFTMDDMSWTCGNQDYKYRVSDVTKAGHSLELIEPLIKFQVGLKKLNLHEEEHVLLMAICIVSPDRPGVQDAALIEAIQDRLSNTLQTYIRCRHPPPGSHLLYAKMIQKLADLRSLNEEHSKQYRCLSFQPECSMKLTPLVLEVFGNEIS
#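 After 23 nl compound addition and a short centrifugation, plates sat for 2 hours at ambient temperature; polarization of fluorescence then indicated loss of VDR binding to peptide SRC2-3.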
# WRN inhibitor = blocks human WRN helicase; Q14191; WRN helicase unwinding, fluorescent forked duplex, kinetic; Potency, µM (titrated, usually from 114 µM), for inactives: at the highest dose activity change, negative = inhibition, actives largely listed as inhibitors; hit rate 0.46% among 360,000; also: potency is read from the fitted curve at half-maximal effect; % is scaled to controls: 0 for no effect and ±100 for the full control effect; nearly all actives have a fitted effect of over 55% in size
#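 Kinetic red-fluorescence monitoring (525/598 nm) tracks WRN helicase activity after 100 nM fluorophore-quencher forked duplex and 2 mM ATP are added to 20 nM enzyme pretreated 15 min at room temperature with compound.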
# TCR activator = T cell receptor activation. Potency, µM (top dose mostly 9.22 µM), for inactives: at the highest dose activation of IL-2 secretion, usual class: activators. AID 504894. primary human leukocytes, anti-CD3, IL-2 HTRF, 48 h. 330,000 tested, under 10 active; also: % of control where 0% means no effect
#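 HTRF read-out of IL-2 secretion: europium cryptate donor excited at 320nm, d2 acceptor emission at 665nm. Cells were primary human leukocytes incubated 48 hr with compounds and a-CD3 beads, supplying TCR signal only.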
# PLK1 PBD inh = inhibitors of human PLK1 polo-box domain binding. Plk1 PBD binding of FITC phosphopeptide, fluorescence polarization. Potency, µM, for the others: max response, negative = inhibition, actives largely listed as inhibitors. AID 720504. hit rate 2.8% among 360,000; also: potency is read from the fitted curve at half-maximal effect; series mostly up to about 57 µM; % is scaled to controls: 0 for no effect and ±100 for the full control effect; nearly all actives have a fitted effect of over 65% in size
# Starred values were filed as active, the others as inactive; ? = inconclusive; . = no result given; [ ] = another dose, or the depositor's remark. Sampled rows, rich in hits. Any-hit rate of the full collection: about 3.7%. Unless noted, calls follow the shape of the dose curve; as a rule, active = well fitted curve in the direction sought with a large enough effect; inconclusive = small, poorly fitted or top-dose-only effect, or another doubt; inactive = no such curve, though single readings can be large; an effect the other way counts as inactive or inconclusive.
SMILES,FEN1 inhibitor,PI5P4K alpha inh,VDR inh,WRN inhibitor,TCR activator,PLK1 PBD inh
C(=C\c1ccnc2ccccc12)/c1ccc(N2CCOCC2)cc1,45µM*,.,.,.,.,.
CN1C/C(=C/c2ccccc2[N+](=O)[O-])C(=O)/C(=C\c2ccccc2[N+](=O)[O-])C1,?,-18,71µM*,-8%[11.6 µM],4%,-18%
O=C(NCCCN1CCOCC1)c1cc(-c2ccc(F)cc2)nc2ccccc12,7%,2,10%,4%,2%,8%
C=C1CCN(C(Cc2ccccc2)C(=O)N2CCOCC2)S(=O)(=O)c2ccccc21 (configuration not stated),-15%,.,-22%,.,.,.
O=C(O)c1ccc([N+](=O)[O-])c2c1C(=O)c1ccccc1C2=O,-10%,0,9%,-14%,2%,-17%
O=C(O)c1ccc(NC(=S)NC(=O)c2cccc(COc3ccccc3)c2)cc1,16%,-55*,-13%,-12%,0%,?
Cc1nn(-c2ccccc2)c(Cl)c1/C=N/Nc1ccc(Cl)c(C(=O)O)c1,-4%,7,-11%,?,1%[46.1 µM],?
COc1ccc(CNc2oc(-c3ccc(COc4ccccc4C)o3)nc2C#N)cc1,-17%,.,11%,.,.,.
COc1ccccc1OC(C)C(=O)Nc1cccc(-c2nc3ccccc3o2)c1 (configuration not stated),?,.,-5%,.,.,.
O=c1c2cccnc2n(Cc2ccccc2F)c(=O)n1Cc1ccc(F)cc1,6%,.,10%,.,.,.
COc1ccc(OC)c(CCNC(=O)c2nc(-c3ccc(Cl)cc3)n3c2CCCCC3)c1,4%,.,13%,.,.,.
COc1ccc(NC(=O)c2cc(-c3ccc(C)o3)nc3ccccc23)cc1OC,-8%,-53*,-25%,-26%[57.1 µM],14%,?
O=C(CCN1N=C(c2ccccc2)CCC1=O)NCCc1ccc(Cl)cc1,-17%,.,-4%,.,.,.
C#CCOCCOCCOCCNc1nc(N2CCN(C(=O)CCCCCCCCCCNC(=O)[C@H](CCCCN)n3cc(C[C@@H](C)CC)nn3)CC2)nc(N2CCN(C(=O)CCCCCCCCCCNC(=O)[C@H](CCCN=C(N)N)n3cc(C[C@@H](C)CC)nn3)CC2)n1,25µM*,-90*,76%,32µM*,-4%,9%
CCOC(=O)Cc1csc(NS(=O)(=O)c2ccccc2)n1,-3%,-11,15%,-26%[57.1 µM],-2%,1%
Cc1c(C(=O)N(C)C)sc2nc(-c3ccccn3)[nH]c(=O)c12,-15%,-9,-11%,4%,3%,-30%
O=C(O)/C=C/C(=O)NNC(=O)c1ccc(Cl)cc1Cl,-1%,-9,-2%,5%[57.1 µM],-1%,24µM*
O=c1/c(=C\c2cc([N+](=O)[O-])cc([N+](=O)[O-])c2O)sc2nc3ccccc3n12,56µM*,-95*,40µM*,35µM*,1%,?
Cc1cccc(C(=O)n2c(=S)nc3ccccn32)c1,1%,?,79µM*,2%,-2%,24µM*
Cc1cc(NC(=O)CCCOc2ccc(Cl)cc2Cl)no1,-3%,.,0%,4%,-3%,-2%
COc1ccc(NS(=O)(=O)c2cc(NC(=O)C3CC3)ccc2N2CCCCC2)cc1,-14%,1,-8%,-2%,-5%,-10%
CN(C)CC1CCC/C(=C/c2ccc(Cl)cc2)C1=O (configuration not stated),1%,18,79µM*,-25%,0%,6µM*
O=S1(=O)C=C(Sc2nc3cc(Cl)ccc3o2)c2ccccc21,7%,-17,?,-22%,-2%,6.7µM*
CSc1ccc(CNC(=O)c2cc3c(=O)n(Cc4ccco4)ccc3nc2C)cc1,89µM*,.,2%,.,.,.
O=C(O)C(=Cc1ccncc1)c1cccc2ccccc12,.,-2,.,-2%,.,-6%
SMILES,FEN1 inhibitor,PI5P4K alpha inh,VDR inh,WRN inhibitor,TCR activator,PLK1 PBD inh
O=C(NC1CCCCC1)n1c(=O)oc2ccccc21,-7%,.,6%,-3%,9%,?
O=C(Cc1ccc(OCCCc2ccccc2)cc1)NO,10%,.,.,.,.,.
CCC(C)NC(=O)c1ccc2nc(-c3ccco3)c(-c3ccco3)nc2c1 (configuration not stated),?,.,50µM*,.,.,.
C[C@H](CCC(=O)O)C1CC[C@H]2C3CC[C@@H]4C[C@H](O)CC[C@]4(C)C3C[C@H](O)[C@]12C (some centres not stated),.,.,-11%,.,.,.
CCN(C(=O)COC(=O)CSc1ccc([N+](=O)[O-])cc1)C1CCS(=O)(=O)C1 (configuration not stated),2%,-26,?,?,-37%,7.5µM*
O=C(Cn1cc(SCc2c(F)cccc2Cl)c2ccccc21)N1CCCC1,-23%,.,-10%,.,.,.
CCc1ccccc1NC(=O)Cc1ccc(-n2cccc2)cc1,-3%,?,?,-6%,3%[46.1 µM],7.5µM*
CC[C@H](C)[C@H]1O[C@]2(CC[C@@H]1C)C[C@@H]1C[C@@H](C/C=C(\C)[C@H](O[C@@H]3C[C@H](OC)[C@H](O[C@@H]4C[C@H](OC)[C@@H](O)[C@H](C)O4)[C@H](C)O3)[C@@H](C)/C=C/C=C3\CO[C@@H]4[C@H](O)C(C)=C[C@@H](C(=O)O1)[C@]34O)O2,.,.,2%,.,.,.
COc1ccc(OC)c(N2C(N)=NC(N)=NC23CCCC3)c1,-2%,-6,-12%,3%,2%,-17%
COc1ccccc1N(Cc1cc(=O)[nH]c2ccccc12)C(=O)C(C)C,-15%,-7,-10%,-3%,2%,-3%
O=C1Nc2ccc(Br)cc2/C1=C/C1CC=CCC1 (configuration not stated),-7%,6,71µM*,-20%,2%,-18%
COc1ccc2c(c1)c(=O)c(S(=O)(=O)c1ccc(C)c(C)c1)cn2CC(=O)Nc1ccccc1,-7%,.,13%,.,.,.
O=C(COc1ccc(Br)cc1)Nc1ccc(C(=O)OC2CCCCC2)cc1,11%,.,-2%,.,.,.
CC(C)(C)c1ccc(C(=O)C[n+]2ccc(Cl)c3ccc(Cl)cc32)cc1,9%,.,.,.,.,.
Nc1ncnc2c1ncn2[C@@H]1O[C@H](C(=O)N2CCN(CC(=O)Nc3cccc4c3CNC4=O)CC2)[C@@H](O)[C@H]1O,.,.,-8%,.,.,.
NC(=O)c1ccc(-n2nnnc2SCC(=O)Nc2ccc(N3CCOCC3)c(Cl)c2)cc1,1%,-29,5%,9%,3%,24µM*
Cc1ccc(S(=O)(=O)N(CC(O)Cn2c3ccccc3c3ccccc32)c2cccc(C(=O)N(C)C)c2)cc1 (configuration not stated),89µM*,.,?,.,.,.
CCCCSc1nnc2c(n1)OC(c1ccc(C)s1)Nc1ccccc1-2 (configuration not stated),10%,.,-4%,.,.,.
O=c1cc(CCc2ccccc2)[nH]c(=O)[nH]1,.,3,.,8%[57.1 µM],.,-1%
C=C(C(=O)c1ccccc1)C(C)CC(=O)c1ccccc1 (configuration not stated),-9%,7,79µM*,-6%,-1%[46.1 µM],-8%
O=C(CN1C(=O)c2ccccc2S1(=O)=O)Nc1ncc([N+](=O)[O-])s1,-3%,?,-17%,-22%,4%,19µM*
Cc1ccc(S(=O)(=O)CC(=O)Nc2nc3c(C)cc(C)cc3s2)cc1,-20%,.,15%,.,.,.
CCc1ccc(OCc2nnc(-c3ccccc3Br)o2)cc1,-13%,0,-7%,-9%,0%,30µM*
